These results are taken from PubChem BioAssay (EPA / NIEHS).

Calls of active or inactive are those of the source. How the source made its calls: active means hit-call score of the fitted dose curve at least 0.9, where 1 is the maximum; inactive means score below 0.9.

Read-out in assay [1]: Low-density lipoprotein receptor (LDLR), LDLR (gene 3949)
The assay can be described thus: BSK_CASM3C_LDLR: BioMAP Diversity Plus: CASM3C Assay for Low-density lipoprotein receptor (LDLR) Biomarker Activity (AID 2283045).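 Further: LDLR protein level on the cell surface quantified by ELISA.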 Conditions: primary human coronary artery smooth muscle cells; actives raise or lower the signal.

Read-out in assay [2]: Monocyte Chemoattractant Protein-1 (MCP1), CCL2 (gene 6347)
The assay can be described thus: BSK_CASM3C_MCP1: BioMAP Diversity Plus: CASM3C Assay for Monocyte Chemoattractant Protein-1 (MCP1) Biomarker Activity (AID 2283046).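 Further: MCP-1 level quantified by ELISA 24 h after dosing.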 Conditions: primary human coronary artery smooth muscle cells; actives raise or lower the signal.

Assay [3] in a line: BSK_CASM3C_Proliferation: Cell Proliferation Assessment in the BioMAP Diversity Plus: CASM3C Assay (AID 2283047).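 Further: sulforhodamine B total protein stain as relative cell number at 560 nm; sub-confluent cells exposed 48 h before staining; fitted both ways against DMSO so gain or loss of cell number.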 Conditions: primary human coronary artery smooth muscle cells.
Read-out in assay [4]: Monokine induced gamma interferon (MIG), CXCL9 (gene 4283)
The assay can be described thus: BSK_CASM3C_MIG: BioMAP Diversity Plus: CASM3C Assay for Monokine induced gamma interferon (MIG) Biomarker Activity (AID 2283048).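 Further: MIG protein level measured by ELISA.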 As to conditions: primary human coronary artery smooth muscle cells; actives raise or lower the signal.

Read-out in assay [5]: serum amyloid A (SAA), SAA1 (gene 6288)
The assay can be described thus: BSK_CASM3C_SAA: BioMAP Diversity Plus: CASM3C Assay for serum amyloid A (SAA) Biomarker Activity (AID 2283049).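 Further: SAA protein level quantified by ELISA.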 Conditions: primary human coronary artery smooth muscle cells; actives raise or lower the signal.

Assay [6] can be described thus: BSK_CASM3C_SRB: Viability Assessment in the BioMAP Diversity Plus: CASM3C Assay (AID 2283050).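 Further: cells exposed to compound for 24 h.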 As to conditions: primary human coronary artery smooth muscle cells.
Read-out in assay [7]: Thrombomodulin, THBD (gene 7056)
The assay can be described thus: BSK_CASM3C_Thrombomodulin: BioMAP Diversity Plus: CASM3C Assay for Thrombomodulin Biomarker Activity (AID 2283051).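 Further: thrombomodulin protein level measured by ELISA 24 h after dosing.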 Conditions: primary human coronary artery smooth muscle cells; actives raise or lower the signal.

Read-out in assay [8]: Tissue Factor, F3 (gene 2152)
The assay can be described thus: BSK_CASM3C_TissueFactor: BioMAP Diversity Plus: CASM3C Assay for Tissue Factor Biomarker Activity (AID 2283052).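 Further: cell surface tissue factor protein level read by ELISA.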 Conditions: primary human coronary artery smooth muscle cells; actives raise or lower the signal.

Read-out in assay [9]: Interferon-gamma inducible Protein 10 (IP10), CXCL10 (gene 3627)
The assay can be described thus: BSK_hDFCGF_IP10: BioMAP Diversity Plus: hDFCGF Assay for Interferon-gamma inducible Protein 10 (IP10) Biomarker Activity (AID 2283053). Conditions: primary human foreskin fibroblasts; actives raise or lower the signal. Put shortly: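 Primary human foreskin fibroblasts exposed to chemicals for 24 h. IP-10 measured by ELISA; changes fitted bidirectionally against DMSO baseline.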

Read-out in assay [10]: Urokinase-type plasminogen activator receptor (uPAR), PLAUR (gene 5329)
The assay can be described thus: BSK_CASM3C_uPAR: BioMAP Diversity Plus: CASM3C Assay for Urokinase-type plasminogen activator receptor (uPAR) Biomarker Activity (AID 2283054).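 Further: cell-surface uPAR protein level quantified by ELISA.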 As to conditions: primary human coronary artery smooth muscle cells; actives raise or lower the signal.

Read-out in assay [11]: Vascular cell adhesion molecule 1 (VCAM1), VCAM1 (gene 7412)
The assay can be described thus: BSK_CASM3C_VCAM1: BioMAP Diversity Plus: CASM3C Assay for Vascular cell adhesion molecule 1 (VCAM1) Biomarker Activity (AID 2283055).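 Further: VCAM-1 protein level quantified by ELISA on the cells.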 As to conditions: primary human coronary artery smooth muscle cells; actives raise or lower the signal.

Read-out in assay [12]: Collagen III, COL3A1 (gene 1281)
The assay can be described thus: BSK_hDFCGF_CollagenIII: BioMAP Diversity Plus: hDFCGF Assay for Collagen III Biomarker Activity (AID 2283056). Conditions: primary human foreskin fibroblasts; actives raise or lower the signal. The method in brief:
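ELISA readout of Collagen III in human dermal (foreskin) fibroblasts, taken 24 h post-treatment. Gain or loss relative to DMSO vehicle fitted in both directions.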

Read-out in assay [13]: Epidermal growth factor receptor (EGFR), EGFR (gene 1956)
The assay can be described thus: BSK_hDFCGF_EGFR: BioMAP Diversity Plus: hDFCGF Assay for Epidermal growth factor receptor (EGFR) Biomarker Activity (AID 2283057). As to conditions: primary human foreskin fibroblasts; actives raise or lower the signal. Put shortly:
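Primary human foreskin fibroblasts (hDFCGF system), sampled 24 h after dosing; EGFR quantified by ELISA. Bidirectional fit relative to DMSO baseline; SRB total-protein staining in parallel cultures for cytotoxicity.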

Read-out in assay [14]: Interleukin-8 (IL8), CXCL8 (gene 3576)
The assay can be described thus: BSK_hDFCGF_IL8: BioMAP Diversity Plus: hDFCGF Assay for Interleukin-8 (IL8) Biomarker Activity (AID 2283058). As to conditions: primary human foreskin fibroblasts; actives raise or lower the signal. The method in brief:
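IL-8 levels read by ELISA at 24 hours after dosing human skin fibroblast cultures. Parallel SRB staining assessed overt cytotoxicity, and gain or loss of signal was fitted against DMSO control.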

A short description of assay [15]: BSK_hDFCGF_Proliferation: Cell Proliferation Assessment in the BioMAP Diversity Plus: hDFCGF Assay (AID 2283059).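 Further: curves fitted for both rise and fall of signal versus DMSO baseline.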 Conditions: primary human foreskin fibroblasts. The method in brief:
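This proliferation readout used SRB total-protein staining of human foreskin fibroblasts […], normalized to DMSO with bidirectional curve fitting.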

Read-out in assay [16]: Macrophage colony-stimulating factor (MCSF), CSF1 (gene 1435)
The assay can be described thus: BSK_hDFCGF_MCSF: BioMAP Diversity Plus: hDFCGF Assay for Macrophage colony-stimulating factor (MCSF) Biomarker Activity (AID 2283060). As to conditions: primary human foreskin fibroblasts; actives raise or lower the signal. Put shortly:
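M-CSF levels read by ELISA at 24 h post-dosing in human skin fibroblasts. Parallel cultures stained with SRB assessed cytotoxicity at the same time point; response fitted in both directions against the DMSO baseline.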

A short description of assay [17]: BSK_hDFCGF_SRB: Viability Assessment in the BioMAP Diversity Plus: hDFCGF Assay (AID 2283061).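 Further: cells exposed to compound for 24 h before the read.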 As to conditions: primary human foreskin fibroblasts. Put shortly:
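Viability was read as total protein: after 10% TCA fixation, wells were stained with 0.1% sulforhodamine B and read at 560 nm. Primary human foreskin fibroblasts were dosed for 24 h, with bidirectional fitting versus DMSO.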

Read-out in assay [18]: TIMP metallopeptidase inhibitor 1 (TIMP1), TIMP1 (gene 7076)
The assay can be described thus: BSK_hDFCGF_TIMP1: BioMAP Diversity Plus: hDFCGF Assay for TIMP metallopeptidase inhibitor 1 (TIMP1) Biomarker Activity (AID 2283062). As to conditions: primary human foreskin fibroblasts; actives raise or lower the signal. Put shortly: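 TIMP-1 measured by ELISA 24 h after chemical dosing of primary human skin fibroblasts, with gain or loss fitted relative to DMSO. Parallel SRB staining (560 nm) monitored overt cytotoxicity.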

Read-out in assay [19]: Monokine induced gamma interferon (MIG), CXCL9 (gene 4283)
The assay can be described thus: BSK_hDFCGF_MIG: BioMAP Diversity Plus: hDFCGF Assay for Monokine induced gamma interferon (MIG) Biomarker Activity (AID 2283063). Conditions: primary human foreskin fibroblasts; actives raise or lower the signal. Put shortly:
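Human primary foreskin fibroblasts in the hDFCGF system, exposed to test chemical for 24 h; MIG measured by ELISA. Bidirectional curve fitting against DMSO negative control as activity baseline.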

Read-out in assay [20]: Matrix Metallopeptidase 1 (MMP1), MMP1 (gene 4312)
The assay can be described thus: BSK_hDFCGF_MMP1: BioMAP Diversity Plus: hDFCGF Assay for Matrix Metallopeptidase 1 (MMP1) Biomarker Activity (AID 2283064). As to conditions: primary human foreskin fibroblasts; actives raise or lower the signal. Put shortly:
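hDFCGF primary fibroblasts (human foreskin); chemical added; 24 h; MMP1 by ELISA; bidirectional fit vs DMSO.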

On to `CCCC[C@H]1CN(CC2CCOCC2)C(=O)OC12CCN(C1(C)CCN(C(=O)c3c(C)ncnc3C)CC1)CC2`, for which the outcome in assay [1], in assay [2], in assay [3], in [4], in assay [5] and in assay [6] was inactive. Besides, the result in [7], in assay [8], in assay [9], in [10], in assay [11] and in assay [12] was inactive. Also, the outcome in assay [13], in assay [14], in assay [15], in [16], in assay [17] and in assay [18] was inactive. For the same compound, the result in assay [19] and in assay [20] was inactive.

One may read the AC50 as the midpoint of the concentration-response curve, whichever way the signal moves. With `COc1ccc(OC(F)(F)F)cc1CN[C@H]1CCCN[C@H]1c1ccccc1`, the AC50 is 6.31 µM (active) in assay [1], 29.6 µM (active) in assay [3] and 15 µM (active) in assay [6]. The result in assay [2], in [4], in assay [5], in [7], in [8] and in [9] was inactive. Further, the result in assay [10], in assay [11], in assay [12], in [13], in assay [14] and in [16] was inactive. The result in assay [17], in assay [18], in [19] and in assay [20] was inactive.

For `CC(COCC(C)OC(=O)c1ccccc1)OC(=O)c1ccccc1` (stereo not drawn), the result in [1], in assay [2], in assay [3], in assay [4], in [5] and in assay [6] was inactive. The result in assay [7], in assay [8], in assay [9], in [10], in assay [11] and in [12] was inactive. Further, the outcome in [13], in [14], in assay [16], in assay [17], in [18] and in assay [19] was inactive. In addition, the result in assay [20] was inactive. For the same compound, the concentration at half-maximal activity (AC50) in assay [15] is 33.7 µM (active).

On to `O=C1c2c(O)cccc2Cc2cccc(O)c21`, for which the outcome in assay [1], in [2], in assay [4], in assay [5], in assay [6] and in [7] was inactive. For the same compound, the outcome in [8], in assay [10], in assay [11], in [13], in assay [14] and in [15] was inactive. Also, the result in assay [18] and in [20] was inactive. The AC50 in assay [3] is 9.85 µM (active); in [9], 17.1 µM (active); in [12], 30.7 µM (active); in assay [16] it was 17.1 µM (active); in [17], 7.76 µM (active); in [19] it was 15.7 µM (active).

`CCCCCCCCCC[N+](C)(C)[O-]`: the result in assay [1], in assay [2], in assay [3], in assay [4], in assay [5] and in [6] was inactive. Also, the outcome in assay [7], in assay [8], in assay [9], in assay [10], in assay [11] and in [12] was inactive. The outcome in assay [13], in assay [14], in assay [15], in assay [16], in assay [17] and in [18] was inactive. Besides, the result in [19] and in assay [20] was inactive.

For `CN(C)C(=O)NC1(c2ccccc2)CCN(CC[C@@]2(c3ccc(F)c(F)c3)CN(C(=O)c3ccccc3)CCO2)CC1`, the outcome in [1], in assay [2], in [3], in [4], in [5] and in [6] was inactive. Also, the result in [7], in [8], in assay [9], in assay [10], in [11] and in [12] was inactive. In addition, the outcome in [13], in assay [14], in [16], in assay [17], in assay [18] and in [19] was inactive. For the same compound, the result in assay [20] was inactive. In assay [15], the AC50 was 14.2 µM (active).

With `CO[C@@H]1COCC[C@@H]1N[C@@H]1CC[C@@](C(=O)N2CCc3ncc(C(F)(F)F)cc3C2)(C(C)C)C1`, the outcome in assay [1], in assay [2], in assay [3], in [4], in assay [5] and in assay [6] was inactive. For the same compound, the outcome in [7], in assay [8], in [9], in assay [10], in assay [11] and in [12] was inactive. The result in assay [13], in assay [14], in [15], in assay [16], in [17] and in assay [18] was inactive. The result in [19] and in [20] was inactive.

For `CC1(C)C(=O)NC(=O)N1CO`, the outcome in assay [1], in assay [2], in assay [3], in [4], in [5] and in [6] was inactive. The outcome in assay [7], in [8], in assay [9], in [10], in assay [11] and in [12] was inactive. Also, the result in assay [13], in [14], in assay [15], in assay [16], in assay [17] and in [18] was inactive. For the same compound, the outcome in assay [19] and in [20] was inactive.

For the compound `Cc1cc(Cc2ccc(N)c(C)c2)ccc1N`, the result in [1], in assay [2], in assay [3], in assay [4], in assay [6] and in [7] was inactive. Also, the outcome in [8], in assay [9], in [10], in assay [11], in [12] and in [13] was inactive. The outcome in assay [14], in assay [16], in [17], in assay [18], in assay [19] and in [20] was inactive. In addition, the AC50 in assay [15] is 3.12 µM (active).
